# Values without a mark were called inactive.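 The calls were made as follows: active = compound blocking phage killing of bacteria by at least 30% at some tested dose; inactive = the rest.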
# Assay: UTI89 protection from K1F phage killing – strain UTI89, C7 control, set 3, capsule biogenesis inhibitor project, dose response (AID 504675)
# Conditions: E. coli UTI89 K1 capsule; OD600, at 100 µM (top of the series); inhibition of phage lysis: at the top concentration
row,SMILES,inhibition of phage lysis
1,O=C(O)c1cc(-c2ccc(F)cc2)nc2ccccc12,1%
2,N=c1n(CCN2CCCC2)c2ccccc2n1CC(O)c1ccc(Cl)c(Cl)c1 (centres undefined),1%
3,COc1cccc(C(=O)Nc2nc3ccc(OC)cc3s2)c1,1%
4,COc1ccc2nc(NC(=O)c3ccccc3OC)sc2c1,1%
5,COc1ccc2nc(NC(=O)c3ccccc3)sc2c1,1%
6,COc1ccc2nc(NC(=O)c3ccc(F)cc3)sc2c1,1%
7,COc1ccc(C(=O)Nc2nc3ccc(OC)cc3s2)cc1,1%
8,O=C(O)c1cc(-c2cccc(F)c2)nc2ccccc12,1%
9,COc1cccc(-c2cc(C(=O)O)c3ccccc3n2)c1,1%

# From PubChem BioAssay AID504675 (Southern Research Specialized Biocontainment Screening …, 2011)
